NPC1 prom act = qHTS Assay for NPC1 Promoter Activators. actives 2.4% (n = 320,000). Potency, µM (series often up to 9.22 µM), most hits filed as activators. Huh7 NPC1 promoter luciferase reporter, 24 h. AID 485313, 2010; note: nearly all actives have a fitted effect of over 60% in size
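Stably transfected Huh7 (NPC1 promoter→luciferase), 1500 cells/well in Opti-MEM + 10% FBS, 2 h settle, then compound 24 h at 37 °C. Luminescence after 10 min with Amplite reagent.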
ELG1 genotoxic = qHTS screen for small molecules that induce genotoxicity in human embryonic kidney (HEK293T) cells expressing luciferase-tagged ELG1; HEK293T ELG1-luciferase reporter, luminescence, 16 h; Potency, µM (series often up to 46 µM), actives largely listed as activators; actives 1.3% (n = 330,000); note: nearly all actives have a fitted effect of over 60% in size
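Reporter readout depends on ELG1 protein level, which increases with genetic stress. After 16 hr compound exposure at 37 °C, luciferase activity was quantified using ONE-Glo.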
ELG1 repair inh = qHTS screen for small molecules that inhibit ELG1-dependent DNA repair in human embryonic kidney (HEK293T) cells expressing luciferase-tagged ELG1. HEK293T ELG1-luciferase reporter, luminescence, 16 h; DNA damage induced by 5-fluorouridine. Potency, µM (doses to about 46.1 µM), hits mostly inhibitors. actives 2.3% (n = 330,000); note: nearly all actives have a fitted effect of over 55% in size
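Overnight (16 hr) co-exposure of 2,000 cells/well to 5-fluorouridine and compound at 37 °C preceded detection. Luciferase was quantified via ONE-Glo luminescence; loss of signal denotes inhibition.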
SMN2 splice up = qHTS Assay for Enhancers of SMN2 Splice Variant Expression | HEK293 SMN2-luciferase splicing reporter, luminescence, 30-36 h | actives 2.8% (n = 210,000) | Potency, µM (top dose mostly 46.1 µM), most hits filed as activators | AID 1458, 2008; note: nearly all actives have a fitted effect of over 55% in size
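qHTS luciferase splicing reporter: luminescence rises when SMN2 exon 7 is included in transfected HEK293 cells. Compound exposure lasted 30-36 h at 37C, with 4.5 mM final sodium butyrate as control, followed by a ONE-Glo read.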
Rab9 promoter act = qHTS Assay for Rab9 Promoter Activators; Huh7 Rab9 promoter-luciferase reporter, luminescence, 24 h; Potency, µM (highest dose often 9.22 µM), usual class: activators; actives 2.8% (n = 320,000); note: nearly all actives have a fitted effect of over 60% in size
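Promoter activation is measured as luciferase luminescence in Huh7 cells stably transfected with a Rab9 promoter–luciferase construct, following 24 h compound exposure at 37 °C and 10 min reagent incubation at ambient temperature.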
FLuc counter = qHTS profiling assay for firefly luciferase inhibitor/activator using purifed enzyme and Km concentrations of substrates (counterscreen for miR-21 project); AID 588342, 2011; Luciferin 4-monooxygenase (Photinus pyralis), P08659; actives 6.9% (n = 360,000); purified FLuc, Km substrates, luminescence inhibition; Potency, µM (highest dose often 57.5 µM), actives largely listed as inhibitors; note: nearly all actives have a fitted effect of over 55% in size
Target sequence (P08659 whole entry, looked up): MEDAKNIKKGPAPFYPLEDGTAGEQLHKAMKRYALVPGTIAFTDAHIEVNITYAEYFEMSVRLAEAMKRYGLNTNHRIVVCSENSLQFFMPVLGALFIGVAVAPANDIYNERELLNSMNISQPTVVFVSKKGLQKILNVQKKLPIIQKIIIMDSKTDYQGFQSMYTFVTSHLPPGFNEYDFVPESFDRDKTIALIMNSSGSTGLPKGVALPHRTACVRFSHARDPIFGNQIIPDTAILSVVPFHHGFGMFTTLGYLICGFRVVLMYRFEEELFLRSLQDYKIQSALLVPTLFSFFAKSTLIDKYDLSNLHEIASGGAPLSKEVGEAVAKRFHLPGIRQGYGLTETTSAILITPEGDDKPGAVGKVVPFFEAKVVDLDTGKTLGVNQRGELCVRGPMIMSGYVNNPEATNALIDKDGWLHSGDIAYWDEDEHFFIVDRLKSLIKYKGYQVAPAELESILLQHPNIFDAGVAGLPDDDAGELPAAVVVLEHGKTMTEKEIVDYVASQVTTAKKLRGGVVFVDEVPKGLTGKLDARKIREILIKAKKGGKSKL
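Biochemical qHTS of compounds, final roughly 60 µM downward over six points, against 10 nM purified firefly luciferase using Km concentrations of substrates (10 uM D-luciferin, 10 uM ATP) in Tris acetate pH 7.5 buffer; luminescence output.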
Numbers stand for hits; n = inactive; u = inconclusive; x = no result shown; [ ] = remark or other dose. A selection: hits, their analogues and other compounds. The true share with any hit is near 9.4%. Calls come from the whole dose curve; as a rule, active = well fitted curve in the direction sought with a large enough effect; inconclusive = small, poorly fitted or top-dose-only effect, or another doubt; inactive = no such curve, though single readings can be large; an effect the other way counts as inactive or inconclusive.

SMILES	NPC1 prom act	ELG1 genotoxic	ELG1 repair inh	SMN2 splice up	Rab9 promoter act	FLuc counter
Cc1ccc(OCC(=O)Nc2ccc(-c3nc4ccc(C)cc4o3)cc2)cc1	x	x	x	0.63µM	x	n
Cc1ccc(C(=O)Nc2ccc(CN3CCS(=O)(=O)CC3)cc2)cc1C	u	n	u	x	u	19µM
CCN1CCN(S(=O)(=O)c2ccc(Cl)c(C(=O)NCCc3ccccc3)c2)CC1	u	16µM	u	x	u	u
CCCC(=O)N1CCN(c2ccc(C(=O)c3ccc(OC)c(Br)c3)cc2F)CC1	n	n	u	n	n	n
COc1ccc(OCc2cc(C(=O)NC3Cc4ccccc4C3)no2)c(Cl)c1	n	n	n	x	n	n
Cc1ccnc(SCC(=O)c2ccc(Br)cc2)c1C#N	3.5µM	n	u	14µM	2.8µM	21µM
Cc1c(OCC(=O)Nc2cccnc2)ccc2c3c(c(=O)oc12)CCC3	n	n	u	x	n	19µM
COc1ccccc1/C=C/C(=O)Nc1ccc(S(=O)(=O)Nc2cc(C)on2)cc1	n	n	n	x	n	24µM
Cc1cccc(N2CCN(C(=O)c3ccc4c(Cl)c5c(nc4c3)CCCC5)CC2)c1C	x	x	x	n	x	n
COc1cccc(/C=C/C(=O)c2ccc(NS(=O)(=O)c3ccc(C)cc3)cc2)c1	n	n	u	n	n	13µM
OCCOCCNc1ncnc2c1cnn2-c1ccc(Cl)cc1	1.12µM	n	n	n	0.891µM	9.53µM
COc1ccc(OC(=O)c2cc(-c3ccc4c(c3)OCCO4)on2)cc1	x	x	x	x	x	7.6µM
COc1ccc(NC(=O)CN(C)C(=O)c2cc(-c3ccc(Cl)cc3)nc3ccccc23)cc1	n	n	u	x	n	23.9µM
CCOc1ccc(CCNC(=O)c2ccc3c(=O)[nH]c4c(C(=O)NC(C)C)sc(=S)n4c3c2)cc1	n	n	u	x	n	17µM
Cc1ccc(NC(=O)c2cc(S(=O)(=O)N3CCC4(CC3)OCCO4)ccc2F)cc1Cl	x	x	x	x	x	n
O=C(CNC(=O)c1ccccc1)OC1CCCCC1	4µM	u	u	13µM	0.89µM	12µM
COc1ccc(OCc2cc(C(=O)NC(C)Cn3cncn3)no2)c(Cl)c1 (centres undefined)	u	u	u	x	u	12µM
COc1ccc(OC)c2sc(N(Cc3cccnc3)C(C)=O)nc12	x	x	x	x	x	n
CCOc1ccc(C(=O)NCCS(=O)(=O)N2CCN(c3cccc(Cl)c3)CC2)cc1	x	x	x	x	x	n
O=C(Nc1cccnc1)c1ccc2nc(-c3ccccc3)c(-c3ccccc3)nc2c1	n	n	23µM	n	n	n
COc1ccc(S(=O)(=O)N(CC(=O)Nc2ccc(F)c(Cl)c2)c2ccc(C)cc2)cc1OC	x	x	x	x	x	n
CCc1ccc(C(=O)c2cn(CC(=O)Nc3cc(F)ccc3F)c3nc(C)ccc3c2=O)cc1	x	x	x	x	x	n
COc1ccc(-c2cc3cccc(OC)c3oc2=O)cc1	0.45µM	u	u	x	0.5µM	0.6µM
Cc1cc(/C=C2/SC(=S)N(c3ccc([N+](=O)[O-])cc3)C2=O)c(C)n1-c1cccnc1	n	n	n	n	n	n
Cc1cc2ncc(-c3cccc(Cl)c3)cn2n1	u	n	u	u	u	u
SMILES	NPC1 prom act	ELG1 genotoxic	ELG1 repair inh	SMN2 splice up	Rab9 promoter act	FLuc counter
COc1ccccc1/C=C(/C#N)C(=O)O	n	n	n	x	n	n
COc1ccc(CN2CCN(C(=O)c3cc(-c4cccnc4)nc4ccc(Cl)cc34)CC2)c(OC)c1OC	n	n	9.2µM	n	n	n
Cc1ccc(O)c(NC(=O)c2noc3c2CCCC3)c1	x	x	x	11µM	x	8.5µM
O=c1[nH]c(/C=C/c2ccccc2F)nc2ccccc12	u	11.6µM	u	x	0.251µM	0.757µM
CCC(=O)NCCc1nc2cc(NC(=O)c3ccc(F)cc3)ccc2n1C	1.3µM	7.3µM	u	x	2.8µM	17µM
CC1=C(C(=O)Nc2ccccc2)C(c2cccnc2)n2nc(SCc3ccccc3Cl)nc2N1 (centres undefined)	x	x	x	n	x	n
CC(=O)Nc1cccc(-c2nc3ccccc3[nH]2)c1	n	n	u	n	n	u
N#C/C(=C(/O)c1ccccc1F)c1nc2cc(C(F)(F)F)ccc2s1	n	n	n	x	n	u
Nc1c(C(=O)NCC2CCCO2)sc2nc3c(c(-c4ccco4)c12)CC/C3=C\c1ccco1 (centres undefined)	n	n	n	n	n	5.36µM
Cc1c(Cl)cccc1NC(=O)N1CCN(C(=O)c2ccco2)CC1	n	n	n	x	n	n
CC(=O)Nc1ccc(NC(=O)CSc2nnc(NC(=O)c3ccco3)s2)cc1	n	n	n	x	n	17µM
COc1ccc(OCC(=O)Nc2nnc3n2CCS3)cc1	x	x	x	x	x	n
CCn1c(SCC(=O)Nc2cccc(Cl)c2)nnc1-c1nonc1NC(C)=O	x	x	x	x	x	n
O=C(Nc1ccccc1F)c1ccc([N+](=O)[O-])s1	n	n	23.1µM	n	n	n
CCN(CC)Cc1c(O)ccc2occ(C(=O)c3ccc(OC)cc3)c12	n	n	u	n	n	n
O=C(CNC(=O)c1ccc(F)cc1)c1ccc(Cl)cc1	4µM	u	u	x	1.6µM	9.5µM
Nc1ncnc2nc(-c3ccc(N4CCOCC4)nc3)cc(-c3cccc(Br)c3)c12	n	x	x	n	n	x
Cc1ccc2c(CC(=O)Nc3cc(C(F)(F)F)ccc3Cl)coc2c1C	x	x	x	n	x	n
CCOC(=O)N1CCN(C(=O)c2oc3ccc(S(=O)(=O)N4CCOCC4)cc3c2C)CC1	n	n	u	n	n	n
COc1ccccc1CCNC(=O)C(=O)NCC(c1cccnc1)N1CCN(c2ccccc2)CC1 (centres undefined)	x	x	x	x	x	n
O=C(CCCCCNc1nc(=S)[nH]c2ccccc12)NCCc1c[nH]c2ccccc12	n	n	18.4µM	n	n	u
CCC(=O)N1c2nc(C(C)C)nn2C2(CCCCC2)[C@@H]2CCCC[C@@H]21	x	x	x	x	x	n
Cc1cc(NC(=O)c2cc(-c3ccc(F)cc3)on2)nn1Cc1ccc(Cl)cc1	x	x	x	n	x	n
O=C(Cn1ccsc1=NC(=O)C(F)(F)F)c1ccccc1	u	n	u	u	2.8µM	n
c1ccc(-c2nnc(CSc3nc4ccccc4[nH]3)o2)cc1	n	n	n	n	n	n
SMILES	NPC1 prom act	ELG1 genotoxic	ELG1 repair inh	SMN2 splice up	Rab9 promoter act	FLuc counter
O=C(COC(=O)c1c2c(nc3ccccc13)CCN(Cc1ccccc1)C2)Nc1c(F)cccc1F	n	n	5.8µM	n	n	u
Cc1ccc(NC(=O)CN2CCOCC2)c(Br)c1	n	u	u	x	n	u
O=C(O)CSc1cc(NS(=O)(=O)c2ccc(Br)cc2)c2ccccc2c1O	n	n	15µM	x	n	u
O=C1N/C(=N\N=C\c2cccs2)SC1Cc1cccc(Cl)c1 (centres undefined)	n	n	n	n	n	n
CC(=O)NC12CC3CC(C1)CC(C(=O)NCc1ccc(C)cc1)(C3)C2	n	n	n	x	n	n
COCCn1c(=O)c(CCc2ccccc2)nc2cnc(OC)nc21	x	x	x	n	x	x
CC(=O)Nc1ccc(Nc2cc(-c3ccccc3)nc3ncnn23)cc1	n	n	n	x	n	n
COc1ccc(-n2c(=O)c3c4c(sc3n(Cc3ccc(F)cc3)c2=O)CCCC4)c(OC)c1	x	x	x	n	x	n
